Data on 40 molecules can be found in PubChem BioAssay (EPA / NIEHS).

Results filed as inconclusive are left out. Active and inactive are the calls of the source. Rule for the calls: active = hit-call score of the fitted dose curve at least 0.9, where 1 is the maximum; inconclusive = response in the unintended direction; inactive = score below 0.9.

Read-out in this experiment: ABC Transporter (ABCB1), ABCB1 (gene 5243)
The experiment is described as follows: CLD_ABCB1_48hr: CellzDirect (CLD) Gene Expression Assay for ABC Transporter (ABCB1) at 48 hours (AID 2283695).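 For AC50: potency for induction meaning increase of mRNA over DMSO vehicle.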 As for the experimental part:
CLD_48hr is a cell-based, multiplexed-readout assay that uses hepatocyte, a human liver primary cell, with measurements taken at 48 hours after chemical dosing in a 96-well plate.CLD_ABCB1_48hr is one of 16 assay component(s) measured or calculated from the CLD_48hr assay. It is designed to make measurements of mRNA induction, a form of inducible reporter, as detected with chemiluminescence signals by Quantitative Nuclease Protection Assay (qNPA) technology.Data from the assay component CLD_ABCB1_48hr was analyzed at the endpoint, CLD_ABCB1_48hr, in the positive analysis fitting direction relative to DMSO as the negative control and baseline of activity. Using a type of inducible reporter, gain-of-signal activity can be used to understand changes in the reporter gene as they relate to the gene ABCB1. Furthermore, this assay endpoint can be referred to as a primary readout. To generalize the intended target to other relatable targets, this assay endpoint is annotated to the transporter intended target family, where subfamily is ABC transporter.
Human hepatocyte cultures were treated daily for two consecutive days with fresh dosing solutions containing appropriate concentrations of the 320 ToxCast chemicals (chemical identities were blinded to CellzDirect and other ToxCast collaborators), vehicle control (0.2% DMSO), and positive control inducers as summarized in Table 1. Due to the large number of treatment groups and chemicals examined, the ToxCast chemicals were divided into two groups (spanning two independent cultures of hepatocytes from separate donor preparations (Hu778: ToxCast plates 1 and 2; Hu776: ToxCast plates 3 and 4). Each preparation of human hepatocyte cultures was treated with respective vehicle control, medium only control, set of six positive controls/reference chemicals for the five hepatic receptor pathways, and a subset of eight of the ToxCast chemicals (indoxacarb, pyrithiobac-sodium, norflurazon, cyhalofop-butyl, methomyl, thiram, acetochlor, and propiconazole). These replicate data, coupled with internal replicates designed within the blinded ToxCast chemical library, provided additional data to evaluate interindividual differences between hepatocyte preparations and their potential impact on chemical profiles.Cell morphology and integrity were evaluated using phase-contrast microscopy as an indicator of hepatocyte cell health (Tyson & Green, 1987). Cultures for each treatment group (i.e., media, vehicle [0.2% DMSO], positive control inducers [multiple concentrations], and the ToxCast chemicals [multiple concentrations]) were observed and cell morphology was assessed relative to vehicle control cultures at each harvest time point (0, 6, 24, or 48 h). […] Images were evaluated at the conclusion of the study to assess changes in cell integrity and account for the effects of chemical exposure on uncharacteristic changes in concentration-dependent gene expression profiles. The results from these determinations of apparent cytotoxicity were annotated (yes/no) alongside the corresponding qNPA data for reference.At the conclusion of each treatment period, hepatocyte cultures (96-well) were washed with 1 volume of HBSS, lysed by addition of 25 ul ArrayPlate lysis buffer (HTG, Tucson, AZ), and 70 ul/well of Denaturation Oil, denatured by incubation at 95C for 10 min, and frozen at approximately -70C until analysis by nuclease protection assay (qNPA) (Roberts et al., 2007). For qNPA analysis, cell lysates were thawed at 50C for approximately 30 min, qNPA probes were added, and samples were incubated at 95C for 10 min to begin the detection process by denaturing the target RNA, dissociating the duplexes and secondary structure hybridization. At the conclusion of the hybridization period, S1 nuclease reagent was added to each sample to digest all nonprotected nucleotides at 50C for 60-90 min. […]
For `CCCN(CC)CC1COC2(CCC(C(C)(C)C)CC2)O1` (stereo not given), the result was inactive.
For `CSC(=O)c1c(C(F)F)nc(C(F)(F)F)c(C(=O)SC)c1CC(C)C`, the result was inactive.
With `CC1(C)C(C=C(Cl)Cl)C1C(=O)OC(C#N)c1cccc(Oc2ccccc2)c1` (stereo not given), the result was inactive.
Regarding `COC(=O)NC(=S)Nc1ccccc1NC(=S)NC(=O)OC`, the molecule was called inactive.
Still for that read-out and setting: next, `COCC(=O)N(c1c(C)cccc1C)C(C)C(=O)OC` (stereo not given): “inactive”; `Clc1nc(Cl)nc(Nc2ccccc2Cl)n1`: “inactive”; `COc1ccc(-c2ccccc2)cc1NNC(=O)OC(C)C`: “inactive”.
Still for that read-out and setting: next, `COc1cc(OC)nc(NC(=O)NS(=O)(=O)c2ncccc2OCC(F)(F)F)n1`: “inactive”; `O=C(Nc1ccccc1-c1ccc(Cl)cc1)c1cccnc1Cl`: “inactive”.
As to `CCCC(=NOCC)C1=C(O)CC(CC(C)SCC)CC1=O` (stereo not given), the molecule was called inactive.
Still for that read-out and setting: next, `COCC(C)N(C(=O)CCl)c1c(C)csc1C` (stereo not given): “inactive”; `CC1(C)C(C(=O)OC(C#N)c2cccc(Oc3ccccc3)c2)C1(C)C` (stereo not given): “inactive”.
For the molecule `COP(=S)(OC)SCn1nnc2ccccc2c1=O`, the result was inactive.
On to `COCc1cnc(C2=NC(C)(C(C)C)C(=O)N2)c(C(=O)O)c1` (stereo not given), for which the molecule was called inactive.
For `CC(C)Nc1nc(Cl)nc(NC(C)C)n1`, the call was inactive.
Regarding `CC(C)C1(C)N=C(c2ncccc2C(=O)O)NC1=O` (stereo not given), the molecule was classed as inactive.
What is called AC50 is the midpoint of the concentration-response curve, whichever way the signal moves. With `CCCCC(O)(Cn1cncn1)c1ccc(Cl)cc1Cl` (stereo not given), the AC50 was 31.9 µM (active).
For `CCCCOCN(C(=O)CCl)c1c(CC)cccc1CC`, the call was inactive.
As to `CNC(=O)N(C)c1nnc(C(C)(C)C)s1`, the call was inactive.
Take `Cc1c(COC(=O)[C@@H]2[C@H](/C=C(\Cl)C(F)(F)F)C2(C)C)cccc1-c1ccccc1`: the outcome was inactive.
Still for that read-out and setting: the value for `C=C(C)CN(CC)c1c([N+](=O)[O-])cc(C(F)(F)F)cc1[N+](=O)[O-]` was “inactive”.
Consider `COP(=S)(OC)Oc1ccc([N+](=O)[O-])c(C)c1`, for which the outcome was inactive.
On the same count and under the same terms, the value for `CCSC(=O)N1CCCCCC1` was “inactive”; that for `Cc1nc(N(C)C)nc(OC(=O)N(C)C)c1C` was “inactive”; that for `Clc1cccc(C(Cl)(Cl)Cl)n1` was “inactive”.
Take `N#CN=C1SCCN1Cc1ccc(Cl)nc1`: the molecule was classed as inactive.
With `CCN(CC)C(=O)C(C)Oc1cccc2ccccc12` (stereo not given), the molecule was called inactive.
Take `CCOc1cc(C(C)(C)C)ccc1C1COC(c2c(F)cccc2F)=N1` (stereo not given): the molecule was classed as inactive.
For `COC(=O)NS(=O)(=O)c1ccc(N)cc1`, the outcome was inactive.
Still for that read-out and setting: the value for `O=c1n(Cl)c(=O)n(Cl)c(=O)n1Cl` was “inactive”; that for `CC1(C)CCC(=Cc2ccc(Cl)cc2)C1(O)Cn1cncn1` (stereo not given) was “inactive”.
Turning to `CC1(C)CON(Cc2ccccc2Cl)C1=O`, the call was inactive.
For `Cc1ccc(N=CN(C)C=Nc2ccc(C)cc2C)c(C)c1`, the molecule was classed as inactive.
Still for that read-out and setting: the value for `CCOP(=S)(OCC)Oc1nc(Cl)n(C(C)C)n1` was “inactive”.
As to `Nc1c(Cl)c(F)nc(OCC(=O)O)c1Cl`, the outcome was inactive.
The same measure, in the same setting: the value for `CC(C)N1C(=O)c2ccccc2NS1(=O)=O` was “inactive”; that for `C=CCOC(=O)C(C)(C)OC(=O)c1cc(-n2c(=O)cc(C(F)(F)F)n(C)c2=O)ccc1Cl` was “inactive”; that for `CCOc1nc(F)cc2nc(S(=O)(=O)Nc3c(Cl)cccc3Cl)nn12` was “inactive”.
Still for that read-out and setting: next, `Cn1c(-c2ccccc2)cc(-c2ccccc2)[n+]1C`: “inactive”; `CC(C)(C)C(=O)C(Oc1ccc(Cl)cc1)n1cncn1` (stereo not given): “inactive”.
